About 2,600 (16%) of roughly 16,000 compounds were called active. Roughly 20% stayed inconclusive and do not appear here. The call rests on the fitted dose curve; in most records, active means well fitted curve in the direction sought with a large enough effect; inconclusive means small, poorly fitted or top-dose-only effect, or effect the other way; inactive means no such curve, though single readings can be large or run the other way. These entries were drawn from the full list.
Molecular target: Cytochrome P450 2D6 (Homo sapiens) (UniProt P10635)
Sequence (P10635 whole entry, looked up): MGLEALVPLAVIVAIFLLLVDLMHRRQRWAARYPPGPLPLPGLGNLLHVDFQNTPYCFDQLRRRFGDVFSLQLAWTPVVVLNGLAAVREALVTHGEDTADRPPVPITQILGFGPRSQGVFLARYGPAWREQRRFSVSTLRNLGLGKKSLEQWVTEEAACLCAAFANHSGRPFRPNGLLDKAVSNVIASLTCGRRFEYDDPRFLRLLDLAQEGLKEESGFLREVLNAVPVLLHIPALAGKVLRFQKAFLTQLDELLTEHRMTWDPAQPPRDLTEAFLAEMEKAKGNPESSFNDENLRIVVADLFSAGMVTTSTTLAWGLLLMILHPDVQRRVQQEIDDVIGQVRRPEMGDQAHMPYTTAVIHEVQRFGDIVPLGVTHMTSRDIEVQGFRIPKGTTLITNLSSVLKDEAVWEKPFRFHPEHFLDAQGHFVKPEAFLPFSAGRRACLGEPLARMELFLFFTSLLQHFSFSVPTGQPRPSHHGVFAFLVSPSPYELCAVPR
Test: Cytochrome panel assay with activity outcomes
Conditions: recombinant CYP, pro-luciferin dealkylation, luminescence, p450-cyp2d6; series mostly up to 57.1 µM
On the % scale 0 is the no-effect control and ±100 the full control effect.

AC50, inactive:
Cc1cccc(NC(=S)NNC(=O)CC(C)O)c1C (stereo not drawn)
CCC/C=C(\CCC)C(NS(=O)(=O)c1cccc2cccnc12)c1ccc(-c2ccccc2)cc1 (stereo not drawn)
O=C(c1cnccn1)N1CCC[C@@]2(CCN(c3ncccn3)C2)C1
CCOC(=O)CSc1n[nH]c(NC(=O)c2cccc(C)c2)n1
CCCC(=O)Nc1cccc(Oc2nc(C)cc(C)c2C#N)c1
O=C(NC(Cc1ccccc1)C(=O)O)/C(=C\c1ccco1)NC(=O)c1ccc(Br)cc1 (stereo not drawn)
CCN(CC)c1ccc(NC(=O)c2cccc(F)c2)c(C)c1
CC(C)NC(=O)CC(=O)N/N=C/c1ccc(Br)cc1
CCOc1ccc(C(=O)Nc2cccc(-c3nc4cccnc4o3)c2)cc1Cl
COc1cccc(-c2csc(N3CCN(C(=S)Nc4ccccc4)CC3)n2)c1
Cn1c(=O)n(CCC(=O)O)c2ccccc21
C#CCSc1nnc(-c2sc3ccccc3c2Cl)o1
CC(C)CNC(=S)N1CCN(C)CC1
COc1ccccc1CC(=O)O/N=C(\N)c1cccc([N+](=O)[O-])c1
CC(=O)N(C)c1nnc(-c2cnccn2)s1
CCOC(=O)CSC1=NC(=O)/C(=C\c2ccc(Cl)cc2)S1
Cc1ccc(Cn2nc(C)c(NC(=O)c3cc(-c4ccco4)on3)c2C)cc1
CN1CCN(S(=O)(=O)c2cc([N+](=O)[O-])ccc2N2CCCCCC2)CC1
CC(=O)Nc1ccc(NC(=O)Cn2c(-c3ccc(F)cc3)cnc2SCC(=O)Nc2c(C)cccc2C)cc1
N[C@@H](Cn1cc(F)c(=O)[nH]c1=O)C(=O)O
CCOc1cc(/C=N/NC(=O)CNc2cccc(C)c2)ccc1OC(=O)c1ccccc1
C=C1C(=O)O[C@@H]2[C@@H]1CC/C(C)=C\CC[C@@]1(C)O[C@H]21
O=C(NCC1CCCO1)C1CCC(=O)N1CCc1ccccc1 (stereo not drawn)
CCOC(=O)c1[nH]c2cc3c(cc2c1NC(=O)CN1CCC2(CC1)OCCO2)OCO3
CCN1CCCC1CNC(=O)C1c2cc(OC)c(OC)cc2C(=O)N(C)C1c1cccnc1 (stereo not drawn)
CC(=O)OCc1c(C(F)(F)F)nn(C)c1Sc1ccccc1
COc1ccc(C2(CNC(=O)/C=C/c3ccco3)CCCC2)cc1OC
N[C@@H](Cc1cc(CP(=O)(O)O)cc(-c2ccccc2Cl)c1)C(=O)O
CCOCC(=O)Nc1cc(C(=O)Nc2ccccc2)ccc1Cl
O=C(NCc1ccco1)c1nc2c(nnn2Cc2cccc(Cl)c2)c(=O)[nH]1
O=c1cc(-c2ccccc2)[nH]n1-c1ccc([N+](=O)[O-])cc1
CCC(=O)O[C@@]1(C(=O)SCF)[C@@H](C)C[C@H]2[C@@H]3C[C@@H](F)C4=CC(=O)C=C[C@@]4(C)[C@]3(F)[C@@H](O)C[C@]21C
CSc1c(-c2ccccc2)nc2ccc(Cl)cc2c1C(=O)O
CC[C@H](CO)NCCN[C@@H](CC)CO
CCOC(=O)c1c(N2C(=O)Nc3cc(Cl)c(Cl)cc3N2O)sc2c1CCCCC2
COc1ccc(NC(=O)N2CCC3(CC2)CCN(C(=O)c2cnccn2)CC3)cc1
CCn1c(-c2ccc(N(C)C)cc2)nc2ccccc21
Cc1ccc(-n2c(O)c(/C=N/n3cnnc3)c3ccccc3c2=O)cc1
Cc1cccc(-c2nnc(SCc3ccccc3)o2)c1
Cc1ccc(S(=O)(=O)CC(O)CN2CCCC2=O)cc1 (stereo not drawn)
CCCCCCc1nc2ccccc2c(=O)n1NC(=O)c1c(O)c2c(n(CC(C)C)c1=O)CCCC2
O=c1cnc2cnc(N3CCOCC3)nc2n1C1CC1
CC(=O)N=c1sc(S(N)(=O)=O)nn1C
Cc1c(N(C)C)c(=O)n(-c2ccccc2)n1C
COc1ccc(-n2cccc2C=O)cc1OC
CCSc1nnc(NC(=O)COc2ccc3ccccc3c2)s1
CC(C)[C@H](CO)Nc1nc(Nc2cc(N)cc(Cl)c2)c2ncn(C(C)C)c2n1
O=C1C(=O)N(c2cccc(Cl)c2)C(c2ccccc2[N+](=O)[O-])/C1=C(\O)c1ccccc1 (stereo not drawn)
CN(C)CCN1C(=O)C(O)=C(C(=O)c2cc3ccccc3o2)C1c1ccccn1 (stereo not drawn)
COC(=O)c1cccc(NC(=O)/C=C/c2cccc([N+](=O)[O-])c2)c1
COc1ccc(-c2cc(C(F)(F)F)n3nc(C(=O)NCc4ccco4)c(Cl)c3n2)cc1
Cc1ccc(NC(=O)CCC(=O)NNC(=O)c2ccco2)cc1C
CCOc1ncccc1C(=O)OCC(=O)Nc1cc(C)ccc1C
COc1cc(OC)cc(C(=O)Nn2cc(C(=O)N3CCN(C)CC3)c3ccccc3c2=O)c1
O=C(O)/C=C1\NC(=O)c2ccccc21
CSc1ccc(CNc2ccccc2)cc1
CCOC(=O)C1=C(CSc2nc3ccccc3s2)NC(=O)NC1c1cc(C)ccc1C (stereo not drawn)
O=c1c(-c2cc(F)cc(F)c2)nc2cncnc2n1-c1ccccc1
O=C(Nc1ncn[nH]1)c1ccc([N+](=O)[O-])cc1[N+](=O)[O-]
CCCC(=O)Nc1nnc(Cc2ccccc2)s1
COc1ccc(C2(C(=O)N3CCOCC3)CCCC2)cc1
S=c1[nH]c2cc(Cl)ccc2s1
Cc1cccc(C(=O)NC(=S)N2CCN(C)CC2)c1
Cc1ccc(C(=O)NNC(=O)C2CCCN(c3ncccn3)C2)cc1 (stereo not drawn)
COc1ccccc1-c1nnc(NC(C)=O)s1
CC(N)=O
Cc1cc(C)nc(NC(=O)CCCC(=O)O)c1
CCC(O)CNc1nc(-n2nc(C)cc2C)nc2sc3c(c12)CC(C)(C)OC3 (stereo not drawn)
COc1cc(/C=C\C(=O)N2CCC=CC2=O)cc(OC)c1OC
O=c1c2c(n3cnnc3n1-c1ccccc1)-c1ccccc1CC21CCCCC1
CC(C)c1cccc2nc3c(c([Si](C)(C)C(C)(C)C)c12)Cn1c-3cccc1=O
CCOC(=O)COc1cc(OCC(=O)OCC)c2c(=O)cc(-c3ccccc3)oc2c1

AC50, active:
CC1CCCCN1c1nc(-c2ccncc2)nc2ccccc12 (stereo not drawn) 7.94 µM
O=C(Nc1ccccc1)N1CC[C@@]2(CCCN(C(=O)c3cc(C(F)(F)F)cc(C(F)(F)F)c3)C2)C1 15.8 µM
CC(C)CN(C)c1nc(N)c(C(=O)N=C(N)N)nc1Cl 39.8 µM
CC1(C)N=C(N)N=C(N)N1c1cccc(OCc2cccc(N)c2)c1 2.51 µM
CC(=O)OC[C@@H]1O[C@@H](O/N=C2/C[C@@H](O)[C@@H](O)[C@@H]3[C@@H]4C(=O)N(Cc5ccccc5)C(=O)[C@H]4CC[C@@H]23)[C@H](OC(C)=O)[C@H](OC(C)=O)[C@@H]1OC(C)=O 3.98 µM
CCN(CC(=O)Nc1ccc([N+](=O)[O-])cc1OC)c1ccccc1 14.1 µM
C[C@H](N[C@@H](C)COc1ccccc1)[C@H](O)c1ccc(O)cc1 0.316 µM
Fc1cc2nc(-c3ccncc3)[nH]c2cc1F 12.6 µM
COc1cccc(-c2nccc(NCc3ccccc3OC)n2)c1 0.398 µM
COc1ccccc1CN1CCCC2(CCN(C(=O)c3cccn3C)CC2)C1 3.16 µM
Cc1ccc(CNCC(O)(c2ccc(F)cc2)c2ccc(F)cc2)cc1 1 µM
FC(F)(F)c1ccccc1-c1nccc(NCc2cccs2)n1 25.1 µM
CCCCCn1c(CN2CCN(c3cc(Cl)ccc3C)CC2)nc2c1c(=O)[nH]c(=O)n2C 8.91 µM
COC(=O)N1CCC2(CCN(C(=O)Nc3cccc(F)c3)CC2)CC1 10 µM
N#Cc1cccc(-c2nc(NCc3ccccc3)c3ccccc3n2)c1 10 µM
CN1CCN(c2ncncc2-c2ccc(C(=O)N(C)C)cc2)CC1 0.251 µM
O=C(OCc1ccc(Cl)cc1Cl)c1cccnc1Cl 15.8 µM
COc1ccc2[nH]cc(CCNc3ccnc(-c4ccc5c(c4)OCO5)n3)c2c1 7.94 µM
O=C1CC2(CCCC2)CC(=O)N1CCCCNC[C@H]1COc2ccccc2O1 5.01 µM

activity, negative = inhibition, inactive:
CC1(C)S[C@@H]2[C@H](NC(=O)[C@H](C(=O)O)c3ccsc3)C(=O)N2[C@H]1C(=O)O -1.54% [at 25.6 µM]
N[C@@H](Cc1ccccc1)C(=O)O 4.66% [at 11.4 µM]
Cc1ccc(S(=O)(=O)N=Nc2c(O)[nH]c3cc(O)c(C(=O)O)cc23)cc1 6.63% [at 11.4 µM]
CO[C@H]1COC(=O)C/C=C\[C@H](C)[C@@H](NS(=O)(=O)c2ccc(C)cc2)COC(=O)CCC[C@@H]1C 8.76% [at 11.4 µM]
CSc1nc2cc(S(=O)(=O)N3CCCCC3)ccc2s1 11.3% [at 11.4 µM]
CCOC(=O)N/N=C1/C[C@@H](O)[C@@H](O)[C@@H]2[C@@H]3C(=O)N(c4cccc(Oc5ccccc5)c4)C(=O)[C@H]3CC[C@@H]12 4.14% [at 11.4 µM]
Cn1ccnc1C[C@@](C)(O)c1ccccc1 -12.1% [at 11.4 µM]
CC(=O)C=NCC(=O)O -2.95% [at 11.4 µM]
NC1=N[C@H](c2ccc(Cl)cc2)N(c2ccc(S(=O)(=O)Nc3ncccn3)cc2)C(N)=N1 -2.11% [at 11.4 µM]
NCS(=O)(=O)O 6.1% [at 11.4 µM]
O=C(O)[C@H](/C=C\c1ccccc1)c1ccccc1 -18.1% [at 11.4 µM]
O=c1[nH]c(SCc2cccc([N+](=O)[O-])c2)nc2nc[nH]c12 10.7% [at 11.4 µM]
